The structures appear in SMILES notation.

By inhibition is commonly meant the drop in the measured response relative to a control, in per cent.

Experiment [1] deals with T1, Serine/threonine-protein kinase Nek9 (Homo sapiens) (UniProt Q8TD19).
T1 sequence (whole entry): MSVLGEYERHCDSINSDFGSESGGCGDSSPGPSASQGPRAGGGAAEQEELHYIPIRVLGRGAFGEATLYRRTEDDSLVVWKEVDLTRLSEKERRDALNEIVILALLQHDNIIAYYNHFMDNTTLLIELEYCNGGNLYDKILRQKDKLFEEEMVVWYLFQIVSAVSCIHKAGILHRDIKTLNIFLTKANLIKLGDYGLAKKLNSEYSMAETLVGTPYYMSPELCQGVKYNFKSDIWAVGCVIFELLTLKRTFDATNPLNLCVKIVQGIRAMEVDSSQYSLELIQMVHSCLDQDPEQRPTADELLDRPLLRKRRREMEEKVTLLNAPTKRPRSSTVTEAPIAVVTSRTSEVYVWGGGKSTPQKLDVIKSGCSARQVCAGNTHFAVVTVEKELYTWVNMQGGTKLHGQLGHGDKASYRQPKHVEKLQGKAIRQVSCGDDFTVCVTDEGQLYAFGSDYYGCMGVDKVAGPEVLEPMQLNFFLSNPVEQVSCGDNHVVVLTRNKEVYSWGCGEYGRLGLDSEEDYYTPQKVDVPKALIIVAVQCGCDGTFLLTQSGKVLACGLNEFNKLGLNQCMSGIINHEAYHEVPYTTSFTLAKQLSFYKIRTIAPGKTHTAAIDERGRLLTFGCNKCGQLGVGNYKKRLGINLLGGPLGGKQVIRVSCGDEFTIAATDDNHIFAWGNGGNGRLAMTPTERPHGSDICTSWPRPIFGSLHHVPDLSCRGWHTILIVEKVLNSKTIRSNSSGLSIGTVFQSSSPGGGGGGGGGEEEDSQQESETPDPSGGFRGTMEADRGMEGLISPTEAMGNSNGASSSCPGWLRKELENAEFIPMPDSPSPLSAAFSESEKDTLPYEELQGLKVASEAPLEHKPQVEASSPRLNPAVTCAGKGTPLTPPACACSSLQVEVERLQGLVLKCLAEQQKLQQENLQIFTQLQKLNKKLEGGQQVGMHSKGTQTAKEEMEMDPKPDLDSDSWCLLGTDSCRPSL
The following applies: at 1 µM.

In experiment [2] the target is Serine/threonine-protein kinase PLK1 (Homo sapiens) (UniProt P53350). Conditions: at 0.1 µM.
For experiment [3] the target is unchanged. Conditions: at 1 µM.
The target of experiment [4] is T2, Dual specificity protein kinase TTK (Homo sapiens) (UniProt P33981).
T2 sequence (whole entry): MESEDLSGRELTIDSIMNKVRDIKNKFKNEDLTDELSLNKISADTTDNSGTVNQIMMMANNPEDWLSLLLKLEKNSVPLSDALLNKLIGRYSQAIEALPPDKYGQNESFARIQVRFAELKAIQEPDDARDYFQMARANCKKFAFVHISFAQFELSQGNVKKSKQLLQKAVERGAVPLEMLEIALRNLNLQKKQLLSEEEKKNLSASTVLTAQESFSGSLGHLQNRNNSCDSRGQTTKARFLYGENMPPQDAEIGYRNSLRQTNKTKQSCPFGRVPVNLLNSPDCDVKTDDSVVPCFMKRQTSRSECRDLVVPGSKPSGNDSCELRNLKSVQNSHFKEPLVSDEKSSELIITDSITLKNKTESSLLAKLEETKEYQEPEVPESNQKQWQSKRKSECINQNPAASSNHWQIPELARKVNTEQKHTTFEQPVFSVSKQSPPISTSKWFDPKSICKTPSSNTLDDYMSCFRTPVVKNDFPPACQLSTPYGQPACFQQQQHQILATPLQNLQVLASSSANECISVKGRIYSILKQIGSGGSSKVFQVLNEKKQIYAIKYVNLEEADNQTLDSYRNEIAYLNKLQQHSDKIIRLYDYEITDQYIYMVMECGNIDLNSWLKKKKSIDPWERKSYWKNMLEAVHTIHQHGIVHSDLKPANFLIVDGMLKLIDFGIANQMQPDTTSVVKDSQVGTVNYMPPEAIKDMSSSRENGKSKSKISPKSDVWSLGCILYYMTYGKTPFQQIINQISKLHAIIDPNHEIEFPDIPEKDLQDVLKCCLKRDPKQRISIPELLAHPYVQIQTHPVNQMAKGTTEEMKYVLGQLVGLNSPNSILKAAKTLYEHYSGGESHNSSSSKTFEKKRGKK
The following applies: at 0.1 µM.

The target of experiment [5] is Vascular endothelial growth factor receptor 3 (Homo sapiens) (UniProt P35916). Conditions: at 0.1 µM.
Sequence of Vascular endothelial growth factor receptor 3 (Homo sapiens) (P35916 whole entry): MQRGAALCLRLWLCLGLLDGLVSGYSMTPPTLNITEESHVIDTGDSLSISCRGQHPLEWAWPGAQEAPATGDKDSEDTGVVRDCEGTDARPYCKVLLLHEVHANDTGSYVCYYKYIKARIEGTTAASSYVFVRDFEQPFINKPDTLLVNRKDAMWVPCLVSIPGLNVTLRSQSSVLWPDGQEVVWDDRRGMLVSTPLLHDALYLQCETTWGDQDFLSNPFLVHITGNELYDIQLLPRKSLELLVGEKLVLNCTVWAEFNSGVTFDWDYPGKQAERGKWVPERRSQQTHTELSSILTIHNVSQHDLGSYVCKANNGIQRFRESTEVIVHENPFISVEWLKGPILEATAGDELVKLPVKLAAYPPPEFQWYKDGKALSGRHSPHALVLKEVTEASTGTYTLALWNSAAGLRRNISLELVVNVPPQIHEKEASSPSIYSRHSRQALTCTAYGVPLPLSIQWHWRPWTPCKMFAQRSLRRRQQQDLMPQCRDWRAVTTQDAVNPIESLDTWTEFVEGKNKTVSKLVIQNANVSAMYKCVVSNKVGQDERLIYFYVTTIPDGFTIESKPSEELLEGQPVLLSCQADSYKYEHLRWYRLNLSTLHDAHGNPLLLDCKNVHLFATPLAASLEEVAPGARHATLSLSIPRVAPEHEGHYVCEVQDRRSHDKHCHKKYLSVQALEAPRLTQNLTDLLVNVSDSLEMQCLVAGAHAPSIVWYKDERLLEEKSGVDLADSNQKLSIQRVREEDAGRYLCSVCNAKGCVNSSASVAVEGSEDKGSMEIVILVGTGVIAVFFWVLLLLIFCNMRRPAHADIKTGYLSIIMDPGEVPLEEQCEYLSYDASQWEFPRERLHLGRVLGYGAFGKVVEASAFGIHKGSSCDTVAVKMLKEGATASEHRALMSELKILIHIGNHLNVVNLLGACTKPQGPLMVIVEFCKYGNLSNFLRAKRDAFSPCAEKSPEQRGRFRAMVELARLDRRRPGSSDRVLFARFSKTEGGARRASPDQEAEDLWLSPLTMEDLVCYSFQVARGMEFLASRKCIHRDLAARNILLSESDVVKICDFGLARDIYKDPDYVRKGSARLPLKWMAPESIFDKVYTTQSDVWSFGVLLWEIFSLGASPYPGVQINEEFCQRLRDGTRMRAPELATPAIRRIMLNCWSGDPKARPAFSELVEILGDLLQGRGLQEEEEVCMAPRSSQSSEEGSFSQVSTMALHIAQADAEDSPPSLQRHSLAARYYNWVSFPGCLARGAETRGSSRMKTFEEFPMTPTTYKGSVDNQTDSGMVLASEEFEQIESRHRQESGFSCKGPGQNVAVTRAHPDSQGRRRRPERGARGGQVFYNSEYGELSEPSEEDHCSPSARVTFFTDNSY
The target of experiment [6] is Macrophage colony-stimulating factor 1 receptor (Homo sapiens) (UniProt P07333). The following applies: at 0.1 µM.
For experiment [7] the target is unchanged. The following applies: at 1 µM.
In experiment [8] the target is Tyrosine-protein kinase Fyn (Homo sapiens) (UniProt P06241). The following applies: at 0.1 µM.
Sequence of Tyrosine-protein kinase Fyn (Homo sapiens) (P06241 2-537 limits assumed): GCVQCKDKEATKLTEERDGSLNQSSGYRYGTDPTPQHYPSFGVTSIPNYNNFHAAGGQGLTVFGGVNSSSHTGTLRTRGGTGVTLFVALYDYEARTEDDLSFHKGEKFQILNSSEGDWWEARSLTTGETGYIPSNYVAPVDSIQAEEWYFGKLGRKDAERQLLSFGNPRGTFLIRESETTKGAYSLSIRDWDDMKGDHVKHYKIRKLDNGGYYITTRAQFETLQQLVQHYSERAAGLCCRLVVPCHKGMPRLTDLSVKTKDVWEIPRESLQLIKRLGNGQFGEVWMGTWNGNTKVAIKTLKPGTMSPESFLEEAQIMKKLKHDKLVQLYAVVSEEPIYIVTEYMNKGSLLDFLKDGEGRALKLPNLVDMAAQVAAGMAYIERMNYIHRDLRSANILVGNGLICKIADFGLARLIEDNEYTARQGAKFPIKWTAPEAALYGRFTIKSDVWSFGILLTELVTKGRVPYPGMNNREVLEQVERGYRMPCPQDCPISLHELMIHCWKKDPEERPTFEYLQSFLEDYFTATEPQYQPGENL
Experiment [9] shares this target. The following applies: at 1 µM.
Experiment [10] deals with Tyrosine-protein kinase HCK (Homo sapiens) (UniProt P08631). The following applies: at 0.1 µM.
Experiment [11] has the same target. Conditions: at 1 µM.
Experiment [12] concerns the target Insulin-like growth factor 1 receptor (Homo sapiens) (UniProt P08069). Conditions: at 0.1 µM.
Experiment [13] shares this target. The following applies: at 1 µM.
For experiment [14], the target named is Insulin receptor (Homo sapiens) (UniProt P06213). Conditions: at 0.1 µM.
Sequence of Insulin receptor (Homo sapiens) (P06213 28-758 limits assumed): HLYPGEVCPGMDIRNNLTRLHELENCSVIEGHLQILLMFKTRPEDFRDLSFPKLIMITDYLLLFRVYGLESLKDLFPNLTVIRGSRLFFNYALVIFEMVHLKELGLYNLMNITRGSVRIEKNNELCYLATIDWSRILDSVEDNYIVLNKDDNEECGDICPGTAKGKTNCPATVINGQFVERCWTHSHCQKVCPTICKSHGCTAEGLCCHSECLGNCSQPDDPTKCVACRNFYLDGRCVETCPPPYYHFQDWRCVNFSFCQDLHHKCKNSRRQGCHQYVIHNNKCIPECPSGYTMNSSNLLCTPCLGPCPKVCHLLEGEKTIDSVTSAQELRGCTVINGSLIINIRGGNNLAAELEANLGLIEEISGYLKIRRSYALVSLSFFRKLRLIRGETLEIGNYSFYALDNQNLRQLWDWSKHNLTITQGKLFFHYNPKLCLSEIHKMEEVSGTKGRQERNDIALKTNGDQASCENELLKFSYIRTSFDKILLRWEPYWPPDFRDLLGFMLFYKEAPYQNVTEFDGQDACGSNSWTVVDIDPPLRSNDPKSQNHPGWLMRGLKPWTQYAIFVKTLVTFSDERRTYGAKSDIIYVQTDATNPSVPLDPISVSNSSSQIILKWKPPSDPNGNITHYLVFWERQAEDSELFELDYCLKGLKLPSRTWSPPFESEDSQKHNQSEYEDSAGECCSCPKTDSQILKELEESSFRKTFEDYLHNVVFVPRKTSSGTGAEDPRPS
Sequence of Insulin receptor (Homo sapiens) (P06213 763-1382 limits assumed): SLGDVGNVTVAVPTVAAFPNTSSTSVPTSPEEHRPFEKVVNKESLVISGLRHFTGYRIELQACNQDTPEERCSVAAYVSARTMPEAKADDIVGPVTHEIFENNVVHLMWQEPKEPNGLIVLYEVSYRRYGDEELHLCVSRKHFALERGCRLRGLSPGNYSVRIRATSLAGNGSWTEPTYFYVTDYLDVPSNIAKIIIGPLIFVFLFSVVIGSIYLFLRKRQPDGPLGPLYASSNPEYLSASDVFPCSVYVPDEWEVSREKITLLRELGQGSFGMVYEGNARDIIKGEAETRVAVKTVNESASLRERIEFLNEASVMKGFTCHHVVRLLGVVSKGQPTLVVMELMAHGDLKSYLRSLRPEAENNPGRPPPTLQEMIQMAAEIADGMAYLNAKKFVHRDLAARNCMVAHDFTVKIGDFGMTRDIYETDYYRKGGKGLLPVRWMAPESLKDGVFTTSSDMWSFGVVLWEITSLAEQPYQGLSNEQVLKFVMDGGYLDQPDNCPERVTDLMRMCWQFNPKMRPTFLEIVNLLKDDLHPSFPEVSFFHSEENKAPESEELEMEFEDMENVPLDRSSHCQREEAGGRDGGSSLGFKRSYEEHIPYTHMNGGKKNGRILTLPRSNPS
For experiment [15] the target is unchanged. The following applies: at 1 µM.
Experiment [16] concerns the target Insulin receptor-related protein (Homo sapiens) (UniProt P14616). Conditions: at 0.1 µM.
The target is the same in experiment [17]. Conditions: at 1 µM.
In experiment [18] the target is T3, Tyrosine-protein kinase ITK/TSK (Homo sapiens) (UniProt Q08881).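 Note: mean percent inhibition of ITK from the GSK PKIS screen.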
T3 sequence (whole entry): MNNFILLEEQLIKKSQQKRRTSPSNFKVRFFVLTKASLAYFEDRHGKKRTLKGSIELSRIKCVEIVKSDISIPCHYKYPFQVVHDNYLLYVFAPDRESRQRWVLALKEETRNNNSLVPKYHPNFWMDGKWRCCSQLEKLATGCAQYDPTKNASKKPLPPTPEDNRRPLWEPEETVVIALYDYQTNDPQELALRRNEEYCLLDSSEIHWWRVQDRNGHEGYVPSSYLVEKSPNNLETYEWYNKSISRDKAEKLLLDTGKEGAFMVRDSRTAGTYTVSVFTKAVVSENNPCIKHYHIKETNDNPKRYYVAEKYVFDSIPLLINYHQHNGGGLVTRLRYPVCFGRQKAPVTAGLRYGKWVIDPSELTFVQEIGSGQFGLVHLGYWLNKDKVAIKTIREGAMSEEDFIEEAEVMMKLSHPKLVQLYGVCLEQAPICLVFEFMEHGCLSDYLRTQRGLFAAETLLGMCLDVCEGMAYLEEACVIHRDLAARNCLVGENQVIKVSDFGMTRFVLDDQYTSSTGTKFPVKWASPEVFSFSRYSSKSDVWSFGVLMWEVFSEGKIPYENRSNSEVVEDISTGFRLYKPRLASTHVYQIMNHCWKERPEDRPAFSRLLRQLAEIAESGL
Conditions: at 0.1 µM.

For experiment [19], the system named is T4, Receptor-type tyrosine-protein kinase FLT3 (Homo sapiens), P36888 [D835Y].
T4 sequence (whole entry): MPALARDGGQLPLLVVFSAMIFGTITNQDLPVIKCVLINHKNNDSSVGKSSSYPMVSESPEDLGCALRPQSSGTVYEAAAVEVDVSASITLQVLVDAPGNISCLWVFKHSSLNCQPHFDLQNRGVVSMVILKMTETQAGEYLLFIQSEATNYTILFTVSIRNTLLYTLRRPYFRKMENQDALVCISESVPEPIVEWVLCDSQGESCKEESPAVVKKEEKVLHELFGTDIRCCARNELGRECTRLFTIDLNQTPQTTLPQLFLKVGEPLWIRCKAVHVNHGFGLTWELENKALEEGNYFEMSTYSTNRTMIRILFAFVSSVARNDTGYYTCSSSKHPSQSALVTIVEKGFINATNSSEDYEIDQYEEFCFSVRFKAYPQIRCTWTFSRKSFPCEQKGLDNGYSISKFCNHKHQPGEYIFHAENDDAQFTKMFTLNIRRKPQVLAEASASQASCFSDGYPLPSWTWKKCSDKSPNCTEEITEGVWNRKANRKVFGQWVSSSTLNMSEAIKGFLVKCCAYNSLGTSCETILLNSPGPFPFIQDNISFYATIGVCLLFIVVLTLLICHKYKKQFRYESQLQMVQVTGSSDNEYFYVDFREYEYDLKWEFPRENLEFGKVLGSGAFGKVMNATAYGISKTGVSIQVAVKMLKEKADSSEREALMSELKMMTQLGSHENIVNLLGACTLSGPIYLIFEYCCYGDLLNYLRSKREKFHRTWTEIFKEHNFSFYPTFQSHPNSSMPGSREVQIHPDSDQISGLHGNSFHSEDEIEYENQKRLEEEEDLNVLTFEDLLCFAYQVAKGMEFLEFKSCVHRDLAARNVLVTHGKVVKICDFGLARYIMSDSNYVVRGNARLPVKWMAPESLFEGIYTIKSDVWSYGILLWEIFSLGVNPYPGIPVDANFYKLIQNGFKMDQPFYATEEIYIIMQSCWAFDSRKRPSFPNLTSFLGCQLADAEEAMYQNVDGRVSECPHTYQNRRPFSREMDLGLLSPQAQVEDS
The following applies: at 1 µM.

Experiment [20] deals with Vascular endothelial growth factor receptor 3 (Homo sapiens) (UniProt P35916). Conditions: at 1 µM.

Sequence of Insulin-like growth factor 1 receptor (Homo sapiens) (P08069 31-736 limits assumed): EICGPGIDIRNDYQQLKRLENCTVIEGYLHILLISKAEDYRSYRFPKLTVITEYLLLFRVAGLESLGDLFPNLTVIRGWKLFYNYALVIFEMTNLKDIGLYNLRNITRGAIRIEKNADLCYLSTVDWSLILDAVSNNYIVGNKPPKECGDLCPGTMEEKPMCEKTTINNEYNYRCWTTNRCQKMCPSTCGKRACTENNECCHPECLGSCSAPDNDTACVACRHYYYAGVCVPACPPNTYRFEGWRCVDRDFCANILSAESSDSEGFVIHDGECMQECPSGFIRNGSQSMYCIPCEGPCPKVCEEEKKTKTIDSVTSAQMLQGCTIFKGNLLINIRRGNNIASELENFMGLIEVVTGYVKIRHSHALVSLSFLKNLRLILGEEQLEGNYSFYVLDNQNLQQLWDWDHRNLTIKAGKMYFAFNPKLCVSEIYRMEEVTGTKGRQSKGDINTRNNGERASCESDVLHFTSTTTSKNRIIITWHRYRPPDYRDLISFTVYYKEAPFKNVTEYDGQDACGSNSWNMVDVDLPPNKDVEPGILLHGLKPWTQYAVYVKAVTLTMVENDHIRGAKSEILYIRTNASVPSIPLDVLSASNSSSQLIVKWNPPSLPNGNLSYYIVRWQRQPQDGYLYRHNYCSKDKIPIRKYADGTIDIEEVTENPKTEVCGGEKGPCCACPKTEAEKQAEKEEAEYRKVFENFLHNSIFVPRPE
Sequence of Insulin-like growth factor 1 receptor (Homo sapiens) (P08069 741-1367 limits assumed): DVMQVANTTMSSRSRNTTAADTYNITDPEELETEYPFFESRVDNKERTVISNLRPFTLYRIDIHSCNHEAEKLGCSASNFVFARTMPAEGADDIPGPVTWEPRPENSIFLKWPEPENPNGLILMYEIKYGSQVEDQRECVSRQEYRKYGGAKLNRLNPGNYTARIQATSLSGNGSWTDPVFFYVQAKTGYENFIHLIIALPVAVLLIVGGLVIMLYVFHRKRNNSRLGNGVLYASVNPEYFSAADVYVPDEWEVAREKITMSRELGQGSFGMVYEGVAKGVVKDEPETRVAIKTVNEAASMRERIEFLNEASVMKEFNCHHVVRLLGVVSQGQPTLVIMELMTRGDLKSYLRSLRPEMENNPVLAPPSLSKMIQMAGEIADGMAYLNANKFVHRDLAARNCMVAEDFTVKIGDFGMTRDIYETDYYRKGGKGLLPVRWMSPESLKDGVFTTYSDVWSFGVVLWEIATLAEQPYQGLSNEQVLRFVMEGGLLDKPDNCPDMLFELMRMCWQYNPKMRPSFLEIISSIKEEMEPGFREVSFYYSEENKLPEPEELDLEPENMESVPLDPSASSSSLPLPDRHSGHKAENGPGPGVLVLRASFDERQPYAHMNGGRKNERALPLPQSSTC

As for `COc1cc(N2CCN(C(C)C)CC2)ccc1Nc1nc(Nc2ccc(F)cc2C(=O)NC[C@@H](O)CO)c2cc[nH]c2n1`, the inhibition in experiment [1] is 15.3%; in experiment [2] it was 9.77%; in experiment [3], 38%; in [4], 74%; in experiment [5], -9.16%; in [6], 1.22%. Also, the inhibition is 0.02% in experiment [7]; 0.03% in experiment [8]; -0.08% in experiment [9]; 3.99% in [10]; 5% in experiment [11]; 80.6% in experiment [12]. In addition, the inhibition in experiment [13] is 92.6%; in experiment [14], 110%; in experiment [15] it was 116%; in [16], 26.6%; in [17], 78%; in experiment [18], -1.99%.

As to `Fc1ccc(-c2ncn(CCCN3CCOCC3)c2-c2ccncc2)cc1`, the inhibition was 3.15% in experiment [1]; -0.58% in experiment [2]; -0.73% in experiment [3]; 5.04% in experiment [4]; 0.03% in experiment [19]; 0.07% in experiment [5]. Besides, the inhibition was 0.05% in [20]; 0.18% in experiment [6]; 1.37% in experiment [7]; -0.55% in experiment [8]; -2.27% in experiment [9]; -1.42% in experiment [10]. In addition, the inhibition was 2.38% in experiment [11]; 2.24% in experiment [12]; -1.55% in experiment [13]; -0.34% in experiment [14]; 0.12% in experiment [15]; -0.04% in [16]. Moreover, the inhibition in [17] came to 0.12%; in experiment [18], 0.83%.

Regarding `NS(=O)(=O)c1ccc(N/N=C2\C(=O)Nc3ccc(-c4cnco4)cc32)cc1`, the inhibition is 7.27% in experiment [1]; 3.71% in experiment [2]; 3.38% in [3]; 15.1% in experiment [4]; 73.1% in experiment [19]; -4.32% in [5]. Moreover, the inhibition in [20] was 25.8%; in experiment [6], 4.76%; in [7] it was 27.8%; in experiment [8], -0.9%; in experiment [9], 7.81%; in [10] it was 5.08%. Besides, the inhibition was 23.3% in experiment [11]; -2.26% in experiment [13]; 1.72% in experiment [14]; 7.36% in experiment [15]; -1.08% in [16]; 0.6% in [17]. Besides, the inhibition in experiment [18] is -3.91%.

The record behind these values is ChEMBL document CHEMBL1961873, “Compounds: GSK PKIS; Assays: Nanosyn kinase panel” (2012).
